Bioassay records from PubChem BioAssay.
Rhodamine autofl: qHTS Assay for Spectroscopic Profiling in Rhodamine Spectral Region | Rhodamine-region fluorescence, 547/598 nm, Tris buffer; stronger effect = higher value | 59,000 tested, 0.05% active | max dye-equivalent concentration, M | AID 594, 2007; in the data active = max dye-equivalent concentration above about 11 nM; inconclusive = between about 1.1 nM and that limit
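A six-point rhodamine series on each plate calibrates the signal. Compounds sit in 100 mM Tris (pH 8.0) for 15 min at ambient temperature before imaging through 547 nm/598 nm filters.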
A488 autofl: qHTS Assay for Spectroscopic Profiling in A488 Spectral Region | compound autofluorescence, A488 spectral region, dye equivalency; Compound Type: qHTS ECL - MLSMR | max dye equivalency, M | 59,000 tested, 0.1% active
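Intrinsic compound fluorescence is measured in 100 mM Tris buffer at pH 8.0 following 15 min incubation at room temperature. Intensities at 480 nm excitation/540 nm emission are calibrated to an on-plate A488 concentration series, giving dye-equivalent concentrations.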
TexasRed autofl: qHTS Assay for Spectroscopic Profiling in Texas Red Spectral Region. max dye-equivalent concentration, M. AID 587, 2007. Compound fluorescence, Texas Red channel, 547/618 nm; stronger effect = higher value. 59,000 tested, 0.06% active; in the data active = max dye-equivalent concentration above about 10 nM; inconclusive = between about 1.1 nM and that limit
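Pin-transferred compounds and Texas Red standards go into 100 mM Tris buffer, pH 8.0. After 15 min at room temperature, plates are imaged with 547/618 nm filters. Each value is a dye-equivalent concentration derived from the per-plate dye curve.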
A647 fluor: qHTS Assay for Spectroscopic Profiling in A647 Spectral Region; Compound fluorescence, A647 channel (570/671 nm), Tris buffer; 59,000 tested, under 10 active; max dye-equivalent concentration, M;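 also: values scaled relative to a standard on each plate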
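Spectral profiling of library compounds in pH 8.0 Tris: 15 min room-temperature incubation, single ex/em pair (570/671 nm), response normalized to Alexa 647 equivalents.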
Resorufin fluor: qHTS Assay for Spectroscopic Profiling in Resorufin Spectral Region. Compound fluorescence, resorufin region 547/598 nm, buffer; stronger effect = higher value. max dye-equivalent concentration, M. 59,000 tested, 0.04% active. AID 588, 2007
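Read-out: intrinsic compound fluorescence at ex 547/em 598 nm after 15 min at RT in pH 8.0 Tris (100 mM). Values expressed as resorufin-equivalent concentration from per-plate standard series.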
Fluorescein fluor: qHTS Assay for Spectroscopic Profiling in Fluorescein Spectral Region | max fluorescein-equivalent concentration, M | Compound autofluorescence, 480/540 nm, fluorescein-equivalent; stronger effect = higher value | 59,000 tested, 0.91% active | AID 593, 2007; in the data active = max fluorescein-equivalent concentration above about 10 nM; inconclusive = between about 1.1 nM and that limit
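Compounds were pin-transferred into 100 mM Tris buffer, pH 8.0, and incubated 15 min at room temperature. Fluorescence was read at 480 nm excitation/540 nm emission. Signals were normalized to an on-plate six-point fluorescein standard curve as dye-equivalent concentration.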
Active calls of the source: *; i = inactive; ? = inconclusive. Only some compounds are listed: those with a hit (about 0.9% of all), similar ones and a draw of the others. Unless noted, no rule for the calls is given here.

SMILES | Rhodamine autofl | A488 autofl | TexasRed autofl | A647 fluor | Resorufin fluor | Fluorescein fluor
COc1cc(/C=C(\C#N)C(=O)c2ccc(O)c(O)c2)cc(I)c1O | i | i | i | 1e-09 | i | 1.3e-08M*
CC[C@]1(O)C[C@H]2CN(CCc3c([nH]c4ccccc34)[C@](C(=O)OC)(c3cc4c(cc3OC)N(C)[C@@H]3[C@](O)(C(=O)OC)[C@H](OC(C)=O)[C@]5(CC)C=CCN6CC[C@]43[C@@H]65)C2)C1 | i | i | i | 1.9e-09 | i | ?
COCC(=O)N1CCC2(CCCN(C(c3ccccc3)c3ccccc3)C2)CC1 | i | i | i | 1e-09 | i | i
CCCCNC(=O)c1cc2c(=O)n3cccc(C)c3nc2n(Cc2ccncc2)c1=N | i | i | ? | 3.2e-09 | i | 1.6e-08M*
Fc1ccc(C(c2ccc(F)cc2)N2CCN(C/C=C\c3ccccc3)CC2)cc1 | i | i | i | 1e-09 | i | ?
CN1CCc2c(cc(O)c(O)c2Cl)[C@H](c2cccc(Cl)c2)C1 | i | i | i | 4.2e-08 | i | ?
O=C(O)c1cc(O)c2c(c1)C(=O)c1cccc(O)c1C2=O | i | ? | i | 2.3e-08 | i | 8.6e-08M*
Cc1sccc1C1C(C#N)=C(N)SC(N)=C1C#N | i | i | i | 2.7e-08 | i | 1.2e-08M*
CN(C)CCCNC(=O)c1ccc(-c2ccccc2)cc1 | i | i | i | 3.9e-08 | i | ?
C=CCOn1c(=O)c(-c2ccc(OC)cc2)[n+]([O-])c2ccccc21 | i | i | ? | 1e-09 | i | i
CCN1CCN(c2nc3ccccc3nc2C(C#N)C(=O)OCc2ccccc2)CC1 (stereo not given) | i | i | i | 6.6e-09 | i | ?
CCCCNC(=O)C(C#N)c1nc2ccccc2nc1N1CCCC1 (stereo not given) | i | 1.2e-08M* | i | 1e-09 | i | 2.3e-07M*
CCOC(=O)N1CCN(c2cc(NCCC(=O)O)c3c4c(onc24)-c2ccccc2C3=O)CC1 | ? | ? | ? | 3.6e-08 | i | 8e-08M*
CC(C)OCCCn1c(=NC(=O)c2ccncc2)c(C#N)cc2c(=O)n3ccccc3nc21 | i | i | i | 1e-09 | i | 1.9e-08M*
C[C@@]12CCC(=O)C=C1CC[C@H]1[C@@H]2[C@@H](O)C[C@]2(C)[C@@H]1CC[C@@]2(O)C(=O)CO | i | i | i | 2.2e-08 | i | ?
CCN(CC)c1ccc2cc(NC(=O)CCC(=O)O)c(=O)oc2c1 | i | 1.2e-08M* | i | 1e-09 | i | 2.2e-07M*
CCN1C(=S)SC(=O)C1=C1C=C(C)OC(C)=C1 | i | ? | ? | 1e-09 | i | 1.7e-07M*
CN1[C@@H]2CC(OC(=O)[C@@H](CO)c3ccccc3)C[C@H]1[C@H]1O[C@H]12 (stereo not given in full) | i | i | i | 1e-09 | i | ?
COc1cccc(C2C=C(c3ccc(Br)s3)Nc3ncnn32)c1OC (stereo not given) | i | i | i | 1e-09 | i | 1.5e-08M*
O=c1c(-c2ccc(Cl)cc2)nc2cnc(N3CCOCC3)nc2n1C1CC1 | i | i | i | 1.2e-09 | i | 1e-08M*
C[n+]1cc2c3c(ccc2c2ccc4cc5c(cc4c21)OCO5)OCO3 | ? | ? | i | 3.7e-09 | i | 3e-08M*
N=c1ccn2c(n1)O[C@@H]1[C@@H](O)[C@H](CO)O[C@H]12 | i | i | i | 1e-09 | i | i
N/N=C1/CC(=O)NC(=O)N1 | i | i | ? | 7.2e-09 | i | ?
CCN1C(=O)/C(=C/N2CCc3ccccc32)SC1=S | i | 1.3e-08M* | i | 1.3e-08 | i | 2.2e-07M*
COc1ccc(N(C)S(=O)(=O)c2ccc3c(c2)CCC(=O)N3)cc1 | i | i | i | 3.1e-09 | i | i
SMILES | Rhodamine autofl | A488 autofl | TexasRed autofl | A647 fluor | Resorufin fluor | Fluorescein fluor
C=C[C@@]1(C)C=C2CC[C@@H]3[C@](C)(CCC[C@@]3(C)C(=O)O)[C@H]2CC1 | i | i | i | 2.4e-09 | i | i
CCN1CC=C2C(C#N)=C(N)C(C#N)(C#N)C(CCc3ccccc3)C2C1 (stereo not given) | i | ? | i | 1e-09 | i | 1.3e-07M*
Cc1cc(-c2ccccc2C(=O)O)on1 | i | i | ? | 1.8e-08 | i | ?
CCN(CC)c1ccc2cc(C(=O)Nc3cccnc3N3CCOCC3)c(=O)oc2c1 | i | ? | i | 1.6e-08 | i | 4e-08M*
COc1cccc(=O)c2c(C)oc(C)c12 | i | ? | i | 3.6e-08 | i | 7.1e-08M*
O=C(COC(=O)CCc1c[nH]c(=O)[nH]1)Nc1ccccc1 | i | i | i | 1e-09 | i | 1.8e-08M*
O=C(O)[C@@H]1CCCN1Cc1cc2ccccc2c2ccccc12 | i | i | i | 5.7e-08 | i | ?
CCNc1cccc2c1C(=O)N(C)C2=O | i | 1.3e-08M* | i | 5.1e-08 | i | 2.7e-07M*
CCN1CCC[C@@H]1CNC(=O)c1c(OC)ccc(I)c1O | i | i | ? | 1e-09 | i | i
CNc1nc(-c2cccnc2)nc2ccccc12 | i | i | i | 1e-09 | i | i
N#CC(C(=O)NCc1ccccc1)c1nc2ccccc2nc1N1CCCC1 (stereo not given) | i | 2.2e-08M* | i | 2.6e-09 | i | 3.9e-07M*
COc1ccc(C(=O)N2CCC3(CCCN(c4cccc(-c5ccccc5)c4)C3)CC2)cc1 | i | i | i | 1.6e-08 | i | 1.4e-08M*
CCOC(=O)COn1c(=O)c(-c2cccs2)[n+]([O-])c2ccccc21 | i | i | i | 2.9e-08 | i | 1.3e-08M*
N#CC1=C(N)C(C#N)(C#N)C(c2cccnc2)C2CCCC=C12 (stereo not given) | i | ? | i | 3.7e-08 | i | 4.8e-08M*
COc1ccc(-c2nc3cnc(OCc4ccccc4)nc3n(CCC#N)c2=O)cc1 | i | i | i | 1e-09 | i | i
CN[C@@H](c1ccncc1)[C@@H](NC)c1ccncc1 | i | i | i | 1.3e-09 | i | i
CCOC(=O)C1=C(C)OC(N)=C(C#N)C1c1cc(OC)c2c(c1)OCO2 (stereo not given) | i | i | i | 7.1e-09 | i | ?
